Bioassay records (PubChem BioAssay)
Shown are actives, neighbours in structure and some others; about 2.3% of the full set was active somewhere.
IDH1 R132H inh = inhibitors of human mutant IDH1 R132H; IDH1-R132H enzyme, NADPH consumption, diaphorase/resazurin fluorescence; Potency, µM (series often up to 76.6 µM), usual class: inhibitors; O75874; 390,000 tested, 0.093% active; further: nearly all actives have a fitted effect of over 65% in size
Target sequence (O75874 whole entry R132H, stated change not applied): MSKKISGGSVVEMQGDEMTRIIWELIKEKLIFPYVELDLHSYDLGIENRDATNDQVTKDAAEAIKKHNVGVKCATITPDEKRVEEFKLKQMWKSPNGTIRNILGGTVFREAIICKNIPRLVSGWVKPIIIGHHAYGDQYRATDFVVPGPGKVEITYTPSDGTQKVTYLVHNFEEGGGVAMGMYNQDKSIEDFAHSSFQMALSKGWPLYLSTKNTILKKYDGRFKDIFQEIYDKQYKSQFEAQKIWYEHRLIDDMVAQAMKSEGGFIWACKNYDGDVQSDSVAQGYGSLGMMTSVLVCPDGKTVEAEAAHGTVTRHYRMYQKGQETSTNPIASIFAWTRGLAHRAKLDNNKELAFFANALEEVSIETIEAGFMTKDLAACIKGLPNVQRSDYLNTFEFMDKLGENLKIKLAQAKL
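IDH1-R132H (0.5 ug/mL) preincubated 30 min with compound, then NADPH (0.016 mM) and alpha-KG (2 mM) added; 80 min at RT, pH 7.5. Remaining NADPH coupled via diaphorase/resazurin to fluorescence (540/590 nm); concentration-response curves normalized to no-enzyme control.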
A549 tox = counter-screen for Nrf2 inhibitors: cytotoxicity in A549 cells. Potency, µM (series often up to 46 µM), actives largely listed as inhibitors. AID 504648. 390,000 tested, 0.16% active. A549 ARE-Fluc cells, CellTiter-Fluor viability, 18-24 h
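A549 ARE-Fluc cells in 5% FBS OPTI-MEM, 5000 cells/well, rested 2 h then exposed to compounds in concentration-response for 18-24 h at 37 °C. Viability by CellTiter-Fluor fluorescence (Ex 405/Em 525) after 30 min; luciferase luminescence (BugLite, 15 min, RT) read afterwards.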
Anesthetic bind = candidate novel general anesthetic via apoferritin binding; P02791; apoferritin/1-aminoanthracene competitive binding, fluorescence; Potency, µM (doses to about 77.5 µM), hits mostly inhibitors; 350,000 tested, 0.074% active; AID 485281; further: nearly all actives have a fitted effect of over 20% in size
Target sequence (P02791 2-175 limits assumed): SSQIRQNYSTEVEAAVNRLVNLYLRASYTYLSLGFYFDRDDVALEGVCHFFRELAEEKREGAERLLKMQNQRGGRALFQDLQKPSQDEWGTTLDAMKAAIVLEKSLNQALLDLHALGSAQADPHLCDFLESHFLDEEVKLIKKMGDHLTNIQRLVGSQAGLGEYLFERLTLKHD
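Concentration-response curves derived by four-parameter Hill fitting of normalized fluorescence, where compounds displaced 1-AMA from 10 uM horse apoferritin following a brief 10 min room-temperature incubation; propofol titration acted as positive control.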
Nrf2 ARE act = Nrf2 pathway activation; AREc32 ARE-luciferase reporter (MCF7-derived line), luminescence, 24 h; Potency, µM (titrated, usually from 46.1 µM), hits mostly activators; 410,000 tested, 0.31% active; AID 624171; further: nearly all actives have a fitted effect of over 65% in size
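Luminescent ARE reporter assay in AREc32_Fluc cells: overnight plating at 37 deg C, 24 hr compound incubation, Steady-Glo added, 30 min RT before reading.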
Giardia kill = Giardia lamblia killing; Giardia lamblia trophozoite viability; AID 540267; 340,000 tested, 0.15% active; activity change, % at 7.66 µM, hits read low; in the data active means activity change below about -80%; inconclusive means between about -30% and that limit;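 further: parasites exposed to compound for two days anaerobically before the ATP read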
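Luminescent ATP signal served as the viability read-out, measured 15-30 min after adding ATP detection reagent to trophozoites that had been incubated with compounds for 48 hrs at 37 deg C anaerobically at 100 cells/well.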
Nrf2 block = Nrf2 pathway inhibition; A549 ARE-Fluc reporter, luciferase luminescence, 18-24 h; Potency, µM (titrated, usually from 46 µM), hits mostly inhibitors; 360,000 tested, 2.1% active; further: nearly all actives have a fitted effect of over 60% in size
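Nrf2 function is reported as luminescence of an ARE-controlled luciferase in A549 cells. Compounds were tested at several concentrations, and a CellTiter-Fluor read on the same wells flagged cytotoxicity.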
A number is an active result; – = inactive; ? = inconclusive; · = no result given; ! = not confirmed by another sample; [ ] = remark or other dose. Unless noted, the call rests on the fitted dose curve; in most records, active means well fitted curve in the direction sought with a large enough effect; inconclusive means small, poorly fitted or top-dose-only effect, or another doubt; inactive means no such curve, though single readings can be large; an effect the other way counts as inactive or inconclusive.

SMILES | IDH1 R132H inh | A549 tox | Anesthetic bind | Nrf2 ARE act | Giardia kill | Nrf2 block
N#Cc1nc(COc2ccc(-c3ccccc3)cc2)oc1N1CCC(C(N)=O)CC1 | · | – | · | · | – | ?
CSc1nn(CC(=O)Nc2cc(C)ccc2C)c(N)c1S(=O)(=O)c1ccccc1 | – | – | – | – | · | 21µM
COc1ccc(NS(=O)(=O)c2cccc(C(=O)OCC(=O)N3CCN(c4ccc(OC)cc4)CC3)c2)cc1 | – | – | · | – | – | 21µM
O=C(Nc1ccccc1Cl)c1cc2ccccc2o/c1=N\O | – | – | – | 1.3µM | – | ?
COc1ccccc1NS(=O)(=O)c1cc(NC(=O)Cc2n[nH]c(=O)c3ccccc23)ccc1Cl | – | – | · | – | – | 21µM
CCOc1nc(C#N)nc(N2CCCCC2)n1 | – | – | – | – | – | 16µM
O=[N+]([O-])c1ccc(Nc2nc(Cl)nc(NCCO)n2)cc1 | – | – | – | – | – | –
COc1cc(NC(=O)c2ccc([N+](=O)[O-])o2)ccc1NC(=O)c1cccs1 | – | 23µM | – | 11µM | -102 | –
CC1CCCCC12NC(=O)N(CC(=O)N1CCN(Cc3ccc(C#N)cc3)CC1)C2=O (configuration not stated) | – | – | · | – | – | 5.8µM
CC(=O)NCC(=O)NC1CCCc2c1cnn2-c1ccc(C(C)(C)C)cc1 (configuration not stated) | – | – | – | – | – | ?
Cc1ccc2nc(N3C(=O)C(O)=C(C(=O)c4ccco4)C3c3cccs3)sc2c1 (configuration not stated) | – | 15µM | ? | ? | – | ?
CCOC(=O)c1sc2nc(C)nc(NCc3ccccc3OC)c2c1C | – | – | – | – | – | 21µM
CCOC(=O)c1cc(CC)sc1NC(=O)CN1CCN(C(=O)c2ccco2)CC1 | – | ? | ? | – | – | 21µM
CCCCCCCCCCS(=O)(=O)N/N=C/c1ccc(O)cc1 | – | – | 16µM | – | – | –
Cc1ccc(C(=O)NCC(=O)OCC(=O)c2ccc3c(c2)NC(=O)CO3)cc1C | – | – | ? | – | – | –
Oc1c(N=Nc2ccccc2)sc2ccccc12 | – | – | – | 2.82µM | – | –
CCc1noc(C)c1C(=O)N1CCN(c2ccc([N+](=O)[O-])cc2)CC1 | – | · | · | – | · | ·
Cc1ccccc1NC1=CC(=O)CC(C)(C)C1 | – | – | – | – | – | ·
CC(=O)c1cccc(NC(=O)CSc2ccc(-c3ccccn3)nn2)c1 | – | – | – | – | – | 21µM
CSc1nc(-c2ccco2)nn1C(=O)c1cccs1 | – | – | – | – | – | –
CC(C)c1ccc(OCC(=O)NCC(c2ccc(Cl)cc2)N2CCOCC2)cc1 (configuration not stated) | – | – | – | – | · | –
CCCCOC(=O)c1ccc(NC(=O)c2cc(-c3ccccc3)on2)cc1 | – | – | – | – | · | –
O=C1/C(=C\c2ccco2)NC(=S)N1c1ccccc1 | – | – | – | 8.9µM | – | ?
Cc1ccc(N=C(NOCc2ccc(Cl)cc2Cl)c2nonc2N)c(C)c1 | – | – | – | – | – | 23µM
COc1ccc(CCNC(=O)c2ccc3c(c2)OCCO3)cc1 | – | – | – | – | – | ?
SMILES | IDH1 R132H inh | A549 tox | Anesthetic bind | Nrf2 ARE act | Giardia kill | Nrf2 block
CCOc1ccc(NC(=O)c2ccc3c(=O)n(-c4ccc(OC)cc4OC)c(=S)[nH]c3c2)cc1 | · | · | – | · | · | ·
CCCN(CCC)S(=O)(=O)c1ccc(C(=O)Nc2nnc(-c3cc(OC)cc(OC)c3)o2)cc1 | – | – | – | – | – | ?
C[n+]1ccc(/C=N/Nc2nc(Cl)c(C#N)c(Cl)c2Cl)cc1 | – | – | ? | 12.6µM | – | –
Cc1cc(C)c(C(O)c2ncc(-c3cccc(F)c3)[nH]2)c(C)c1 (configuration not stated) | · | · | · | – | · | ·
Cc1cc(C(C)(C)C)oc1C(=O)O | – | – | – | – | – | –
O=C1C=CC(n2cc(F)c(=O)[nH]c2=O)O1 (configuration not stated) | – | · | · | 25.1µM | · | ·
Cc1ccc(C(=O)Nc2ccc(S(=O)(=O)N3CCc4ccccc43)cc2)o1 | – | – | – | – | – | 21µM
CC(C)(C)OC(=O)NCc1nnc(C(C(=O)OCc2ccccc2)c2ccccc2)s1 (configuration not stated) | · | – | · | · | · | –
C(C#CCCCCCCCCC[n+]1ccccc1)#CCCCCCCCCC[n+]1ccccc1 | – | ? | – | – | – | 12µM
COc1ccccc1NC(=O)CCCc1nc(-c2ccc(OC)c(OC)c2)no1 | – | – | – | – | – | ?
COc1ccc2nc(N3C(=O)C(O)=C(C(=O)c4ccco4)C3c3ccc(C)o3)sc2c1 (configuration not stated) | – | ? | · | – | – | ?
Cc1ccc(NC(=O)COC(=O)CN2CSCC2=O)cc1C | – | – | – | – | – | –
CCCc1cc(-c2ccc(O)c(OCC)c2)c(C#N)c(N)n1 | – | – | – | – | – | –
CCOc1cc(-c2cc(-c3ccc(C)o3)nc(N)c2C#N)ccc1O | – | ? | – | – | – | 15µM
COc1nc(C#N)nc(N2CCCC2)n1 | · | – | · | · | – | ?
O=C(NCC1COc2ccccc2O1)c1cc(S(=O)(=O)N2CCOCC2)ccc1F (configuration not stated) | – | – | · | – | – | –
COc1ccc(C2=NN(C(=O)c3ccccc3)C(c3ccc(OC)c(OC)c3)C2)cc1OC (configuration not stated) | – | – | – | – | – | –
Cc1nc(-n2nc(C)c(CCC(C)C)c2C)sc1C(=O)Nc1cccc(Cl)c1C | – | – | – | – | · | –
CCNC(=O)C1(C)CCN(C(=O)c2ccccc2F)C1 (configuration not stated) | · | · | · | – | · | ·
CCOC(=O)c1[nH]c(C)c(C(=O)NCc2ccccc2Cl)c1C | – | – | – | – | · | –
CCN1/C(=C/C(C)=C/c2sc3ccccc3[n+]2CC)Sc2ccccc21 | ? | 20.6µM | ? | – | – | 8.2µM
CCOc1ccc(N2C(=O)c3n[nH]c(-c4cccs4)c3C2c2cccc(F)c2)cc1 (configuration not stated) | · | – | – | – | · | ?
CC(C)(C)C(=O)NC(=S)NNC(=O)C(c1ccccc1)c1ccccc1 | – | – | – | – | – | 21µM
CCOc1cc(/C=C2\SC(=O)N(CC(=O)Nc3ccccc3F)C2=O)cc([N+](=O)[O-])c1O | – | ? | – | – | – | 18µM
Cc1ccc(CS(=O)(=O)c2ncc(Cl)c(C(=O)Nc3nnc(C(C)C)s3)n2)cc1 | – | ? | – | – | – | 20.6µM!
Oc1ccc(Cl)cc1C1C=C(c2ccc3c(c2)OCO3)NC(c2ccc(C(F)(F)F)cc2)N1 (configuration not stated) | · | – | · | · | – | –
OCC[C@@H]1C[C@H](O)[C@@H](O)[C@]2(OCc3cc(Cl)ccc32)O1 | · | · | · | – | · | ·
